According to PubChem BioAssay AID1159580 (chemical genetic matrix, 2015):
Where “and” joins values, the source holds several entries; their conditions need not be identical. Equal entries are not always repeated. About 2,000 (36%) of roughly 5,500 compounds were called active. Inconclusive results (about 18%) are left out. Cut-off read from the data, not from the text of the source: active = normalized growth mostly below about 0.91 (no sharp cut-off); inconclusive = no clear call, values can overlap the other calls; inactive = mostly above about 0.92. The list shows a part of the results.

Assay: chemical genetic growth profiling, strain panel (AID 1159580);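 note: tested at 20 µM; growth read once vehicle control cultures reached saturation at 30 °C; 1 = growth at the plate median or of vehicle wells; lower values mean less growth of the strain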
Settings: growth OD

Measured: normalized growth

CCCn1c(=O)c2[nH]c(C3CCCC3)nc2n(CCC)c1=O
inactive: S. cerevisiae deletion strains, locus YJR043C, strain POL32, active compounds read low 0.989 | S. cerevisiae deletion strains, locus YJR075W, strain HOC1, active compounds read low 0.968 and 0.985 | S. cerevisiae deletion strains, locus YKL009W, strain mrt4, active compounds read low 0.966 | S. cerevisiae deletion strains, locus YKL068W, active compounds read low 0.965 | S. cerevisiae deletion strains, locus YKL085W, strain MDH1 (second series), active compounds read low 0.994 | S. cerevisiae deletion strains, locus YKL085W, strain MDH1, active compounds read low 0.994 | S. cerevisiae deletion strains, locus YKL160W, strain elf1, active compounds read low 0.996 | S. cerevisiae deletion strains, locus YKL190W, strain CNB1, active compounds read low 0.981 | S. cerevisiae deletion strains, locus YKR001C, strain vps1, active compounds read low 0.964 | S. cerevisiae deletion strains, locus YKR026C, strain gcn3, active compounds read low 0.998 | S. cerevisiae deletion strains, locus YKR091W, strain srl3, active compounds read low 0.982 | S. cerevisiae deletion strains, locus YLL001W, strain dnm1, active compounds read low 0.986 | S. cerevisiae deletion strains, locus YLL026W, active compounds read low 0.974 | S. cerevisiae deletion strains, locus YLL041C, strain sdh2, active compounds read low 0.979 | S. cerevisiae deletion strains, locus YLR027C, strain aat2, active compounds read low 0.987 | S. cerevisiae deletion strains, locus YLR039C, strain RIC1, active compounds read low 0.881 | S. cerevisiae deletion strains, locus YLR058C, strain SHM2, active compounds read low 0.982 | S. cerevisiae deletion strains, locus YLR102C, strain apc9, active compounds read low 0.957 | S. cerevisiae deletion strains, locus YLR221C, strain rsa3, active compounds read low 1 | S. cerevisiae deletion strains, locus YLR258W, strain gsy2, active compounds read low 0.963 | S. cerevisiae deletion strains, locus YLR262C, strain YPT6 (second series), active compounds read low 0.965 | S. cerevisiae deletion strains, locus YLR262C, strain YPT6, active compounds read low 0.854 | S. cerevisiae deletion strains, locus YLR268W, strain sec22, active compounds read low 0.957 | S. cerevisiae deletion strains, locus YLR320W, strain mms22, active compounds read low 0.974 | S. cerevisiae deletion strains, locus YLR330W, strain CHS5, active compounds read low 0.98 | S. cerevisiae deletion strains, locus YLR342W, strain FKS1 (second series), active compounds read low 0.979 | S. cerevisiae deletion strains, locus YLR342W, strain FKS1, active compounds read low 0.987 | S. cerevisiae deletion strains, locus YLR357W, strain rsc2, active compounds read low 0.986 | S. cerevisiae deletion strains, locus YLR370C, strain arc18, active compounds read low 0.986 | S. cerevisiae deletion strains, locus YLR371W, strain rom2, active compounds read low 0.951 | S. cerevisiae deletion strains, locus YLR384C, strain iki3, active compounds read low 0.995 | S. cerevisiae deletion strains, locus YLR418C, strain cdc73, active compounds read low 1.01 | S. cerevisiae deletion strains, locus YML016C, strain PPZ1, active compounds read low 0.992 | S. cerevisiae deletion strains, locus YML032C, strain rad52, active compounds read low 0.959 | S. cerevisiae deletion strains, locus YML120C, strain ndi1, active compounds read low 0.997 | S. cerevisiae deletion strains, locus YML124C, strain tub3, active compounds read low 0.972 | S. cerevisiae deletion strains, locus YMR058W, strain fet3, active compounds read low 1 | S. cerevisiae deletion strains, locus YMR078C, strain ctf18, active compounds read low 0.972 | S. cerevisiae deletion strains, locus YMR125W, strain sto1, active compounds read low 0.994 | S. cerevisiae deletion strains, locus YMR129W, active compounds read low 0.968 | S. cerevisiae deletion strains, locus YMR205C, strain PFK2, active compounds read low 0.967 | S. cerevisiae deletion strains, locus YMR223W, strain ubp8, active compounds read low 0.97 | S. cerevisiae deletion strains, locus YMR231W, strain pep5, active compounds read low 0.994 | S. cerevisiae deletion strains, locus YMR263W, strain SAP30, active compounds read low 0.993 | S. cerevisiae deletion strains, locus YMR307W, strain GAS1, active compounds read low 0.947 | S. cerevisiae deletion strains, locus YNL067W, strain RPL9B, active compounds read low 0.986 | S. cerevisiae deletion strains, locus YNL071W, strain lat1, active compounds read low 0.997 | S. cerevisiae deletion strains, locus YNL128W, strain TEP1, active compounds read low 1 | S. cerevisiae deletion strains, locus YNL153C, strain GIM3, active compounds read low 0.998 and 0.965 | S. cerevisiae deletion strains, locus YNL175C, strain NOP13, active compounds read low 0.977 | S. cerevisiae deletion strains, locus YNL197C, strain WHI3, active compounds read low 0.976 | S. cerevisiae deletion strains, locus YNL209W, strain ssb2, active compounds read low 0.994 | S. cerevisiae deletion strains, locus YNL224C, strain SQS1, active compounds read low 0.975 | S. cerevisiae deletion strains, locus YNL233W, strain BNI4, active compounds read low 0.991 | S. cerevisiae deletion strains, locus YNL248C, strain rpa49, active compounds read low 0.992 | S. cerevisiae deletion strains, locus YNL250W, strain rad50, active compounds read low 0.973 | S. cerevisiae deletion strains, locus YNL271C, strain bni1, active compounds read low 0.974 | S. cerevisiae deletion strains, locus YNL298W, strain CLA4, active compounds read low 0.972 | S. cerevisiae deletion strains, locus YNL307C, strain MCK1, active compounds read low 0.97 | S. cerevisiae deletion strains, locus YNL322C, strain KRE1 (second series), active compounds read low 0.986 | S. cerevisiae deletion strains, locus YNL322C, strain KRE1, active compounds read low 0.984 and 0.987 | S. cerevisiae deletion strains, locus YNR049C, strain mso1, active compounds read low 0.984 | S. cerevisiae deletion strains, locus YNR052C, strain pop2, active compounds read low 0.975 | S. cerevisiae deletion strains, locus YOL006C, strain TOP1, active compounds read low 0.986 | S. cerevisiae deletion strains, locus YOL012C, strain htz1 0.878 | S. cerevisiae deletion strains, locus YOL147C, strain pex11, active compounds read low 0.962 | S. cerevisiae deletion strains, locus YOR001W, strain rrp6, active compounds read low 0.995 | S. cerevisiae deletion strains, locus YOR061W, strain CKA2, active compounds read low 0.995 | S. cerevisiae deletion strains, locus YOR069W, strain VPS5, active compounds read low 0.989 | S. cerevisiae deletion strains, locus YOR070C, strain gyp1, active compounds read low 0.993 | S. cerevisiae deletion strains, locus YOR080W, strain dia2, active compounds read low 0.984 | S. cerevisiae deletion strains, locus YOR083W, strain WHI5 (second series), active compounds read low 0.989 | S. cerevisiae deletion strains, locus YOR083W, strain WHI5, active compounds read low 1.01 | S. cerevisiae deletion strains, locus YOR106W, strain vam3, active compounds read low 0.996 | S. cerevisiae deletion strains, locus YOR136W, strain idh2, active compounds read low 0.954 | S. cerevisiae deletion strains, locus YOR144C, strain elg1, active compounds read low 0.965 | S. cerevisiae deletion strains, locus YOR184W, strain ser1, active compounds read low 0.955 | S. cerevisiae deletion strains, locus YOR265W, strain rbl2, active compounds read low 0.991 | S. cerevisiae deletion strains, locus YOR270C, strain vph1, active compounds read low 0.998 | S. cerevisiae deletion strains, locus YOR290C, strain snf2, active compounds read low 0.923 | S. cerevisiae deletion strains, locus YOR316C, strain cot1, active compounds read low 0.977 | S. cerevisiae deletion strains, locus YPL051W, strain arl3, active compounds read low 0.987 | S. cerevisiae deletion strains, locus YPL055C, strain LGE1, active compounds read low 0.976 | S. cerevisiae deletion strains, locus YPL078C, strain atp4, active compounds read low 0.994 | S. cerevisiae deletion strains, locus YPL106C, strain sse1, active compounds read low 0.976 | S. cerevisiae deletion strains, locus YPL240C, strain hsp82, active compounds read low 0.983 | S. cerevisiae deletion strains, locus YPL241C, strain CIN2, active compounds read low 0.954 and 1.01 | S. cerevisiae deletion strains, locus YPR119W, strain clb2, active compounds read low 0.967 | S. cerevisiae deletion strains, locus YPR141C, strain kar3, active compounds read low 0.977 | S. cerevisiae deletion strains, locus YPR163C, strain tif3, active compounds read low 0.969 | S. cerevisiae deletion strains, locus YPR167C, strain met16, active compounds read low 0.982 | S. cerevisiae deletion strains, strain wtn01, active compounds read low 0.98 | S. cerevisiae strains, strain wild type, active compounds read low 0.981
